Out of some 190,000 compounds screened, about 810 (0.43%) were called active. Rule as the data show it: active = inhibition above about 50%; inactive = the rest. The list comes from a sample in which actives are over-represented; it also holds similar structures and randomly drawn compounds.
The compounds below were run against Mannose-6-phosphate isomerase (Homo sapiens) (UniProt P34949) (assay: inhibitors of human PMI, primary screen, biochemical, fluorescence intensity, coupled assay (AID 1209;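 also: plate controls were DMSO vehicle for no effect and wells lacking substrate for full effect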)). Conditions: purified PMI enzyme, at 20 µM, active compounds read high.
Sequence of Mannose-6-phosphate isomerase (Homo sapiens) (P34949 whole entry, looked up): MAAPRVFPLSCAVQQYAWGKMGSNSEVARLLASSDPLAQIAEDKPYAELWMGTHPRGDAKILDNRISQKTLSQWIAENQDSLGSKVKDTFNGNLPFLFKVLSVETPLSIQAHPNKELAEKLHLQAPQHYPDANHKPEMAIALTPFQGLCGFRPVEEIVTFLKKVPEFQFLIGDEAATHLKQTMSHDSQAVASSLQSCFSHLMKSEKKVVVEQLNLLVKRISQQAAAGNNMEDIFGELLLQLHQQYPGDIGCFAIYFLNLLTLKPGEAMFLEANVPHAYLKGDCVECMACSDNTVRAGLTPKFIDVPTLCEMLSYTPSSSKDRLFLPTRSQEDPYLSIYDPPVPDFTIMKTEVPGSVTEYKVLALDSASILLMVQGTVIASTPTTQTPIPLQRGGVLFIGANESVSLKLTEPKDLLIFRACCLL

inhibition, inactive:
O=C(NCc1ccccc1)c1cccc(OCC(=O)N2CCN(C(=O)c3ccco3)CC2)c1 2%
COc1cc(C)nc(N2CCC(C(N)=O)CC2)n1 -2.7%
C=CCSc1nc2sc3c(c2c(=O)n1CC=C)CCc1ccccc1-3 10.5%
O=C(NCc1ccccc1)c1sc(=S)n2c1[nH]c(=O)c1ccccc12 4.9%
CCn1c(COc2cccc3ccccc23)nnc1SCC(=O)OC1CCCCC1 17.8%
CCOC(=O)c1c(C)nc2ccc(C)cn12 -2.7%
CCC(C)CCCCNC1=NCCS1 (stereo unspecified) -16.3%
COC(=O)C1CCN(C2CC(=O)N(c3cc(C)cc(C)c3)C2=O)CC1 (stereo unspecified) -1.3%
COc1cc(C(=O)ON=C2C=C(C)C(=O)C(C)=C2)cc(OC)c1OC 31.7%
CCN1CCN(C(c2cccs2)C(C)NC(=O)CC(C)C)CC1 (stereo unspecified) 0.5%
CC(C)(C)C1CCc2c(C(=O)NNC(=O)CCCC(=O)O)csc2C1 (stereo unspecified) -6.1%
Cc1nn(C)c(C)c1C1C(C#N)=C(N)OC2=C1C(=O)CC(C)(C)C2 (stereo unspecified) -1.4%
CC1=NN(c2ccccc2)C(=O)/C1=C/C=C/c1ccc(N(C)C)cc1 14.6%
COc1cc(/C=N/Nc2nc(C)nc3c2cnn3-c2ccccc2)ccc1O 6.9%
CCCOC(=O)c1ccc(Nc2nc(C)cc(=O)[nH]2)cc1 1.7%
Cc1ccc(NC(=S)N(CCCN2CCOCC2)Cc2ccco2)cc1 -2%
CCOc1ccc(CNc2ccc(CNc3ncn[nH]3)cc2)cc1 9.7%

inhibition, active:
COc1ccc(C2(c3ccc(OC(C)=O)cc3OC(C)=O)CC(c3ccccc3)NC(=S)N2)cc1 (stereo unspecified) 63.8%
CCCC(=O)n1nc(-c2cccnc2)nc1NCc1ccc(OC)cc1 86.5%
COc1cc(CNc2ccc(N3CCCC3)cc2)ccc1OCc1ccccc1 86.4%
CCOC(=O)c1c(-c2cccs2)csc1N 51%
